# Assay results reported in PMC12431657, “Discovery and mechanistic insights of dibenzoylmethane as a broad spectrum inhibitor of coronavirus” (PLOS Pathogens, 2025).
# Where two headings read alike, the source gives them in different places. The whole screen tested about 3,300 compounds, of which about 60 (2%) showed an effect of 50% or more. For the sample, strong results were picked, then their nearest neighbours and some compounds at random.
# Test system: HCoV-OC43
# Design: species or system RD; HTS, protection from HCoV-OC43 induced cell death, luminescent cell viability (CellCounting-Lite 2.0), inhibition rate
# Conditions: 24 h post infection, 1 h compound pre-incubation, 10 µM, inhibitor
SMILES,OC43 Inhibition rate,"OC43 Inhibition rate (OC43 Inhibition rate, 24 h)"
Oc1ccc2ccc3cccc4ccc1c2c34 [1-Hydroxypyrene],16.8%,
CC1(C)[C@@H](O)CC[C@]2(C)[C@H]3CC=C4[C@@H]5C[C@@]6(C)C[C@H](OC6=O)[C@]5(C)CC[C@@]4(C)[C@]3(C)CC[C@@H]12 [Wilforlide A],0.1%,
O=C(N[C@@H](Cc1ccccc1)C(=O)N[C@H](CO)Cc1ccccc1)c1ccccc1 [Aurantiamide],1%,
CC(C)=CCc1cc2c(cc1O)oc(=O)c1c3ccc(O)cc3oc21 [Psoralidin],0%,
COc1c(CC=C(C)C)c(O)cc2oc(=O)c(-c3ccc(O)cc3O)cc12 [Glycycoumarin],0.9%,
COc1c(CC=C(C)C)c(O)cc2oc(=O)c3c4ccc(O)cc4oc3c12 [Neoglycyrol],113.3%,
Cc1c(C)c2c(c(C)c1O)CC[C@@](C)(CCCC(C)CCCC(C)CCCC(C)C)O2 (stereo in doubt) [rel-α-Vitamin E],5.5%,
CC1(C)CC[C@]2(C(=O)O[C@@H]3O[C@H](CO)[C@@H](O)[C@H](O)[C@H]3O)CC[C@]3(C)C(=CC[C@@H]4[C@@]5(C)CC[C@H](O[C@@H]6O[C@H](C(=O)O)[C@@H](O[C@@H]7O[C@@H](CO)[C@H](O)[C@H]7O)[C@H](O)[C@H]6O)C(C)(C)[C@@H]5CC[C@]43C)[C@@H]2C1 [Araloside A],1.5%,
"COc1cc2oc(-c3ccccc3)cc(=O)c2c(OC)c1OC [5,6,7-Trimethoxyflavone]",0.1%,
COc1cc(-c2c3c(c(O)c4cc5c(cc24)OCO5)COC3=O)cc(OC)c1OC [Tetradehydropodophyllotoxin],1%,
COc1c(C)c2c(c(O)c1C/C=C(\C)CCC(=O)O)C(=O)OC2 [Mycophenolic acid],36.2%,
COC(=O)CC/C(C)=C/Cc1c(O)c2c(c(C)c1OC)COC2=O [Methyl mycophenolate],61.8%,
O=C(O)c1cn[nH]c1 [4-Carboxypyrazole],0.1%,
C=C(C(=O)O)[C@@H]1CC[C@@H](C)[C@@H]2CCC(C)=C[C@@H]21 [Artemisic acid],4.6%,
Cc1ncc(C[n+]2csc(CCO)c2C)c(N)n1 [Thiamine monochloride],,2.4%
C[S@@+]([O-])CCCCN=C=S [(R)-sulforaphane],71.2%,
CC1=CCCC(C)(C)[C@H]1/C=C/C(C)=C/C=C/C(C)=C/C=C/C=C(C)/C=C/C=C(C)/C=C/C1=C(C)CCCC1(C)C [α-Carotene],19.1%,
O=c1ccc2nccc3c4ccccc4n1c23 [Canthin-6-one],-0.9%,
"O=C(/C=C/c1ccc(O)c(O)c1)O[C@H]1[C@H](O)C[C@](O)(C(=O)O)C[C@H]1OC(=O)/C=C/c1ccc(O)c(O)c1 [3,4-Dicaffeoylquinic acid]",6.5%,
C[N+](C)(C)[O-] [Trimethylamine N-oxide (dihydrate)],,-1.8%

SMILES,OC43 Inhibition rate,"OC43 Inhibition rate (OC43 Inhibition rate, 24 h)"
CC(C)C[C@H](NC(=O)[C@@H](O)[C@H](N)Cc1ccccc1)C(=O)O [Bestatin],,1.8%
O=C1C[C@@H](c2ccc(O)c(O)c2)Oc2c1ccc(O[C@@H]1O[C@H](CO)[C@@H](O)[C@H](O)[C@H]1O)c2O [Flavanomarein],-5.7%,
O=C1C[C@@H](c2ccc(O)c(O)c2)Oc2cc(O)cc(O)c21 [Eriodictyol],0.2%,
CC(C)=CCc1cc2c(cc1O)O[C@H](c1ccc(O)cc1)CC2=O [Bavachin],66.9%,
O=C1C[C@@H](c2ccc(O)cc2)Oc2cc(O)ccc21 [Liquiritigenin],0.2%,
CC(C)=CCc1cc([C@@H]2CC(=O)c3ccc(O)c(CC=C(C)C)c3O2)ccc1O [Glabrol],55.6%,
CC(C)=CCc1c(O)cc2c(c1O)C(=O)C[C@@H](c1ccc(O)cc1)O2 [(2S)-6-Prenylnaringenin],54.9%,
COc1cc(O)c(CC=C(C)C)c2c1C(=O)C[C@@H](c1ccc(O)cc1)O2 [(2S)-Isoxanthohumol],48.2%,
COc1cc2c(cc1CC=C(C)C)C(=O)C[C@@H](c1ccc(O)cc1)O2 [Bavachinin],20.3%,
COc1cc(O)c(CC=C(C)C)c2c1C(=O)CC(c1ccc(O)cc1)O2 (stereo not drawn) [Isoxanthohumol],30.2%,
C[C@H](CCC(=O)NCCS(=O)(=O)O)[C@H]1CC[C@H]2[C@@H]3C[C@H](O)[C@@H]4C[C@H](O)CC[C@]4(C)[C@H]3CC[C@]12C [Taurohyodeoxycholic acid],-1.1%,
COc1cccc(O)c1C(=O)O [2-Hydroxy-6-methoxybenzoic acid],0%,
CCCCCCC/C=C\C(=O)O [(Z)-2-Decenoic acid],29.5%,
CC(C)=CCC1C(=O)C(C(=O)CC(C)C)=C(O)C(O)(CC=C(C)C)C1=O (stereo not drawn) [Humulone],-1%,
"Oc1ccc(O)c(O)c1 [1,2,4-Trihydroxybenzene]",-0.2%,
COc1c2c(cc3oc(C)cc(=O)c13)OC(C(C)(C)O[C@@H]1O[C@H](CO)[C@@H](O)[C@H](O)[C@H]1O)C2 (stereo partly drawn) [5-O-Methylvisammioside],0.3%,
C=C(C)[C@H](C)c1cc(/C=C/C(=O)c2ccc(O)cc2)c(OC)cc1O [Licochalcone E],55.6%,
COc1cc(O)ccc1/C=C/C(=O)c1ccc(O)cc1 [Echinatin],46.1%,
COc1c(/C=C/C(=O)c2ccc(O)cc2)ccc(O)c1O [Licochalcone B],45.6%,
O=C1C[C@@H](c2ccc(O[C@@H]3O[C@H](CO)[C@@H](O)[C@H](O)[C@H]3O)cc2)Oc2cc(O[C@@H]3OC[C@](O)(CO)[C@H]3O)ccc21 [Liguiritigenin-7-O-D-apiosyl-4'-O-D-glucoside],1.2%,

SMILES,OC43 Inhibition rate,"OC43 Inhibition rate (OC43 Inhibition rate, 24 h)"
CCC(O)C(=O)O (stereo not drawn) [Sodium 2-hydroxybutanoate],-6%,
C[C@@H]1CC[C@]2(C(=O)O[C@@H]3O[C@H](CO)[C@@H](O)[C@H](O)[C@H]3O)CC[C@]3(C)C(=CC[C@@H]4[C@@]5(C)C[C@@H](O)[C@H](O)C(C)(C)[C@@H]5CC[C@]43C)[C@@H]2[C@]1(C)O [Rosamultin],1%,
CC(C)=C[C@@H]1CO[C@]23C[C@]4(CO2)[C@H](CC[C@@H]2[C@@]5(C)CC[C@H](O[C@@H]6OC[C@H](O)[C@H](O[C@@H]7O[C@H](COS(=O)(=O)O)[C@@H](O)[C@H](O)[C@H]7O)[C@H]6O[C@@H]6O[C@@H](CO)[C@H](O)[C@H]6O)C(C)(C)[C@@H]5CC[C@]24C)[C@H]3[C@@]1(C)O [Bacopaside I],0.8%,
O=C1NCN(c2ccccc2)C12CCN(CCCOc1ccc(F)cc1)CC2 [Spiramide],69.6%,
CC(=O)O[C@]12CCC(C(=O)O)=CC[C@]13CC[C@H]2[C@@](C)(/C=C/C=C(\C)C(=O)O)OC3=O [Pseudolaric Acid C2],3.3%,
Cn1cncc1C[C@H](N)C(=O)O [3-Methyl-L-histidine],-5.7%,
CC[C@@H](C)O [(R)-(-)-2-Butanol],0.1%,
CC(=O)N[C@@H](CCCCN)C(=O)O [Acetyl-L-lysine],-0.1%,
COc1cc2c(cc1OC)[C@@H](Cc1ccc(O)c(Oc3cc4c(cc3OC)CCN(C)[C@@H]4Cc3ccc(O)cc3)c1)N(C)CC2 [Liensinine (Diperchlorate)],,24.8%
COc1cc2c(cc1OC)[C@@H](Cc1ccc(O)c(Oc3cc4c(cc3OC)CCN(C)[C@@H]4Cc3ccc(O)cc3)c1)N(C)CC2 [Liensinine],,54.6%
COc1cc2c(cc1OC)[C@@H](Cc1ccc(O)c(Oc3cc4c(cc3OC)CCN(C)[C@@H]4Cc3ccc(O)cc3)c1)N(C)CC2 [Liensinine (perchlorate)],,0.4%
CCCCCCCC/C=C/CCCCCCCC(=O)O [Elaidic acid],-0.4%,
"O=C(/C=C/c1ccc(O)c(O)c1)O[C@@H]1[C@H](O)C[C@@](O)(C(=O)O)C[C@H]1OC(=O)/C=C/c1ccc(O)c(O)c1 [4,5-Dicaffeoylquinic acid]",-0.7%,
C=C1[C@H](OC(=O)/C=C(\C)CC)C[C@@H](C(C)C)[C@@H]2[C@@H]([C@@H](C)OC(C)=O)C(=O)C[C@@H]12 [Tussilagone],60.7%,
O=C(/C=C/C=C/c1ccccc1)CCc1ccccc1 [Alnustone],1.1%,
C[C@@H]1O[C@@H](Oc2cc(O)c3c(=O)c(O)c(-c4ccc(O)cc4)oc3c2O)[C@H](O)[C@H](O)[C@H]1O [Rhodionin],0.2%,
CCCCCCCCCCCCCCCCCCCCCCCCCCCC(=O)O [Octacosanoic acid],-0.6%,
C[C@@H]1O[C@@H](O[C@H]2[C@H](OC(=O)[C@]34CCC(C)(C)C[C@H]3C3=CC[C@@H]5[C@@]6(C)C[C@H](O)[C@@H]7O[C@@H]8O[C@H](CO)[C@@H](O)[C@H](O)[C@H]8O[C@@H]8OC[C@H](O)[C@H](O)[C@H]8OC(=O)C[C@@](C)(O)CC(=O)OC[C@@]7(C)[C@@H]6CC[C@@]5(C)[C@]3(C)CC4)OC[C@H](O)[C@@H]2O)[C@H](O)[C@H](O[C@@H]2OC[C@@H](O)[C@H](O)[C@H]2O)[C@H]1O [Tubeimoside I],57.2%,
C[C@@H]1O[C@@H](O[C@H]2[C@H](O[C@H]3CC[C@@]4(C)[C@@H](CC[C@]5(C)[C@@H]4CC=C4[C@@H]6CC(C)(C)CC[C@]6(C(=O)O[C@@H]6O[C@H](CO[C@@H]7O[C@H](CO)[C@@H](O)[C@H](O)[C@H]7O)[C@@H](O)[C@H](O)[C@H]6O)CC[C@]45C)[C@]3(C)CO)OC[C@H](O)[C@@H]2O)[C@H](O)[C@H](O[C@@H]2O[C@H](CO)[C@@H](O)[C@H](O)[C@H]2O)[C@H]1O [Macranthoidin A],-0.3%,
C[C@@H]1O[C@H]2O[C@H]3[C@@H](OC[C@H](O)[C@@H]3O)OC(=O)[C@]34CCC(C)(C)C[C@H]3C3=CC[C@@H]5[C@@]6(C)C[C@H](O)[C@H](O[C@@H]7O[C@H](CO)[C@@H](O)[C@H](O)[C@H]7O[C@@H]7OC[C@H](OC(=O)C[C@](C)(O)CC(=O)O[C@@H]1[C@@H](O[C@@H]1OC[C@@H](O)[C@H](O)[C@H]1O)[C@H]2O)[C@H](O)[C@H]7O)[C@@](C)(CO)[C@@H]6CC[C@@]5(C)[C@]3(C)C[C@H]4O [Tubeimoside II],-2.8%,
